Experimental data as given in PubChem BioAssay (EPA / NIEHS).
Calls of active or inactive are those of the source. The calls were made as follows: active = hit-call score of the fitted dose curve at least 0.9, where 1 is the maximum; inactive = score below 0.9.

Columns and labels:
[1] = APR_HepG2_CellLoss_72hr: Apredica 72-hour HepG2 Assay for Cell Loss (AID 2282915); conditions: high-content imaging
In short: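 Cell number comes from Hoechst 33342-labelled nuclei, imaged at 20x after 3.7% formaldehyde fixation. Dosing was 0.39–200 uM, ten concentrations in duplicate, 0.5% DMSO final, for 72 h. Bidirectional fit relative to DMSO baseline.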

[2] = APR_HepG2_P-H2AX_72hr: Apredica 72-hour HepG2 Assay for H2AX Phosphorylation (AID 2282916); conditions: imaging, actives raise or lower the signal;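 also: phospho-histone H2A.x immunostain intensity per cell marking DNA damage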
In short: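 Human hepatoma HepG2 cells are dosed across ten concentrations (0.39 to 200 uM, 0.5% v/v DMSO) and incubated 72 hr. Phospho-histone H2A.x is then detected by antibody staining alongside c-Jun and Hoechst, and quantified by automated fluorescence imaging.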

[3] = APR_HepG2_MitoMembPot_72hr: Apredica 72-hour HepG2 Assay for Mitochondrial Membrane Potential (AID 2282917); conditions: imaging, actives raise or lower the signal
In short: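 Membrane potential read by MitoTracker Red CMXRos (250 nM, 30 min, pre-fixation) fluorescence imaging of HepG2 after 72 hr exposure. Ten concentrations, 0.39–200 uM, duplicate wells, 0.5% DMSO; fitted in both directions against DMSO baseline.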

[4] = APR_HepG2_MitoticArrest_72hr: Apredica 72-hour HepG2 Assay for Mitotic Arrest (AID 2282918); conditions: high-content imaging, actives raise or lower the signal
In short: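 HepG2, 72 hr exposure, 0.39–200 uM in duplicate, 0.5% v/v DMSO final. Formaldehyde-fixed, Triton-permeabilized, anti-phospho-histone H3/FITC plus Hoechst. ArrayScan imaging at 20x; curves fit bidirectionally against DMSO baseline.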

[5] = APR_HepG2_MicrotubuleCSK_72hr: Apredica 72-hour HepG2 Assay for Microtubule CSK Stabilty (AID 2282919); conditions: HepG2 microtubule cytoskeleton, high-content imaging, actives raise or lower the signal
In short: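 High-content imaging of alpha-tubulin staining in fixed HepG2 cells after 72 hr treatment with ten concentrations from 0.39 to 200 uM (0.5% DMSO). Fitting was bidirectional against DMSO; taxol served as positive control.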

[6] = APR_HepG2_P-H2AX_24hr: Apredica 24-hour HepG2 Assay for H2AX Phosphorylation (AID 2282920); conditions: high-content imaging, actives raise or lower the signal
In short: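 HCS fluorescence imaging of phospho-H2A.x immunostain (with Hoechst 33342 nuclear counterstain) in HepG2 after 24 hr compound exposure; 10 concentrations, 0.39–200 uM, duplicate wells, 0.5% v/v DMSO. Gain or loss of signal fitted relative to DMSO baseline.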

[7] = APR_HepG2_StressKinase_72hr: Apredica 72-hour HepG2 Assay for Stress Kinase (AID 2282921); conditions: HepG2 stress kinase (phospho-c-Jun) imaging, actives raise or lower the signal
In short: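 After a 72 h compound treatment spanning 0.39 to 200 uM, formaldehyde-fixed cells are labelled for phosphorylated c-Jun and nuclei, imaged by automated fluorescence microscopy, and activity is fitted in both directions relative to DMSO controls.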

[8] = APR_HepG2_StressKinase_24hr: Apredica 24-hour HepG2 Assay for Stress Kinase (AID 2282922); conditions: HepG2 stress kinase (phospho-c-Jun) imaging, actives raise or lower the signal
In short: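 High-content imaging of phospho-c-Jun immunofluorescence in fixed, permeabilized HepG2 cells after 24 h dosing. Ten concentrations, 0.39 to 200 uM, run in duplicate at 0.5% v/v DMSO; gain or loss of signal versus DMSO.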

[9] = APR_HepG2_p53Act_72hr: Apredica 72-hour HepG2 Assay for p53 Activation (AID 2282923); conditions: high-content imaging, actives raise or lower the signal;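 also: average cellular p53 protein immunofluorescence intensity in HepG2 cells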
In short: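 Imaging-based endpoint: after 72 hr compound exposure (up to 200 uM, 0.5% DMSO), fixed and permeabilized monolayers were labelled with anti-p53 antibody and imaged; signal change in either direction was fitted relative to DMSO controls.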

[10] = APR_HepG2_MitoMass_72hr: Apredica 72-hour HepG2 Assay for Mitochondrial Mass (AID 2282924); conditions: high-content imaging, actives raise or lower the signal;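 also: MitoTracker Red CMXRos stain intensity per cell imaged as mitochondrial mass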
In short: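 Readout is imaged MitoTracker Red (250 nM, 30 min, pre-fixation) signal, fitted bidirectionally against DMSO baseline. Human HepG2 liver cells received compound 0.39–200 uM in duplicate for 72 hr, final DMSO 0.5%.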

CCCCOCN(C(=O)CCl)c1c(CC)cccc1CC
AC50 [1]: 30.6 µM (active)
AC50 [2]: 113 µM (active)
AC50 [3]: 33.2 µM (active)
AC50 [4]: 181 µM (active)
AC50 [5]: 10.6 µM (active)
outcome [6]: inactive
AC50 [7]: 13.2 µM (active)
outcome [8]: inactive
outcome [9]: inactive
outcome [10]: inactive

CS(=O)(=O)c1ccc(C(=O)C2C(=O)CCCC2=O)c([N+](=O)[O-])c1
outcome [1]: inactive
outcome [2]: inactive
outcome [3]: inactive
outcome [4]: inactive
outcome [5]: inactive
outcome [6]: inactive
outcome [7]: inactive
outcome [8]: inactive
outcome [9]: inactive
outcome [10]: inactive

Nc1c(Cl)c(Cl)nc(C(=O)O)c1Cl
outcome [1]: inactive
outcome [2]: inactive
outcome [4]: inactive
outcome [5]: inactive
outcome [6]: inactive
outcome [7]: inactive
outcome [8]: inactive
outcome [9]: inactive
outcome [10]: inactive

CCOC(=O)C(C)OC(=O)c1cc(Oc2ccc(C(F)(F)F)cc2Cl)ccc1[N+](=O)[O-] (configuration not stated)
AC50 [1]: 41 µM (active)
outcome [2]: inactive
outcome [4]: inactive
outcome [5]: inactive
outcome [6]: inactive
outcome [7]: inactive
outcome [8]: inactive
outcome [9]: inactive
outcome [10]: inactive

COC(=O)c1c(C(F)F)nc(C(F)(F)F)c(C2=NCCS2)c1CC(C)C
AC50 [1]: 60.5 µM (active)
outcome [2]: inactive
outcome [4]: inactive
AC50 [5]: 72.7 µM (active)
outcome [6]: inactive
outcome [7]: inactive
outcome [8]: inactive
outcome [9]: inactive
outcome [10]: inactive

N#CN=C1SCCN1Cc1ccc(Cl)nc1
outcome [1]: inactive
outcome [2]: inactive
outcome [4]: inactive
outcome [5]: inactive
outcome [6]: inactive
outcome [7]: inactive
outcome [8]: inactive
outcome [9]: inactive
outcome [10]: inactive

Cc1c(COC(=O)[C@@H]2[C@H](/C=C(\Cl)C(F)(F)F)C2(C)C)cccc1-c1ccccc1
outcome [1]: inactive
outcome [2]: inactive
outcome [4]: inactive
outcome [5]: inactive
outcome [6]: inactive
outcome [7]: inactive
outcome [8]: inactive
outcome [9]: inactive
outcome [10]: inactive

CC1(C)CON(Cc2ccccc2Cl)C1=O
outcome [1]: inactive
outcome [2]: inactive
outcome [4]: inactive
outcome [5]: inactive
outcome [6]: inactive
outcome [7]: inactive
outcome [8]: inactive
outcome [9]: inactive
outcome [10]: inactive

CC(C)=CC1C(C(=O)OCc2coc(Cc3ccccc3)c2)C1(C)C (configuration not stated)
AC50 [1]: 40.1 µM (active)
outcome [2]: inactive
outcome [4]: inactive
AC50 [5]: 74.2 µM (active)
outcome [6]: inactive
outcome [7]: inactive
outcome [8]: inactive
outcome [10]: inactive

O=C1C2CC=CCC2C(=O)N1SC(Cl)(Cl)Cl (configuration not stated)
AC50 [1]: 100 µM (active)
AC50 [2]: 88.1 µM (active)
AC50 [4]: 100 µM (active)
outcome [5]: inactive
AC50 [6]: 45.2 µM (active)
outcome [7]: inactive
AC50 [8]: 28.1 µM (active)
outcome [9]: inactive
outcome [10]: inactive

Cn1c(-c2ccccc2)cc(-c2ccccc2)[n+]1C
outcome [1]: inactive
outcome [2]: inactive
outcome [4]: inactive
outcome [5]: inactive
outcome [6]: inactive
outcome [7]: inactive
outcome [8]: inactive
outcome [9]: inactive
outcome [10]: inactive

Clc1cccc(C(Cl)(Cl)Cl)n1
outcome [1]: inactive
outcome [2]: inactive
outcome [4]: inactive
outcome [5]: inactive
outcome [6]: inactive
outcome [7]: inactive
outcome [8]: inactive
outcome [9]: inactive
outcome [10]: inactive

CCSC(=O)N1CCCCCC1
outcome [1]: inactive
outcome [2]: inactive
outcome [4]: inactive
outcome [5]: inactive
outcome [6]: inactive
outcome [7]: inactive
outcome [8]: inactive
outcome [9]: inactive
outcome [10]: inactive

C=CCOC(=O)C(C)(C)OC(=O)c1cc(-n2c(=O)cc(C(F)(F)F)n(C)c2=O)ccc1Cl
AC50 [1]: 97.7 µM (active)
outcome [2]: inactive
AC50 [4]: 90.1 µM (active)
AC50 [5]: 100 µM (active)
outcome [6]: inactive
outcome [7]: inactive
outcome [8]: inactive
outcome [9]: inactive
outcome [10]: inactive

CCOc1nc(F)cc2nc(S(=O)(=O)Nc3c(Cl)cccc3Cl)nn12
outcome [1]: inactive
outcome [2]: inactive
outcome [4]: inactive
outcome [5]: inactive
outcome [6]: inactive
outcome [7]: inactive
outcome [8]: inactive
outcome [9]: inactive
outcome [10]: inactive

Nc1c(Cl)c(F)nc(OCC(=O)O)c1Cl
outcome [1]: inactive
outcome [2]: inactive
outcome [4]: inactive
outcome [5]: inactive
outcome [6]: inactive
outcome [7]: inactive
outcome [8]: inactive
outcome [9]: inactive
outcome [10]: inactive

Clc1nc(Cl)nc(Nc2ccccc2Cl)n1
outcome [1]: inactive
outcome [2]: inactive
outcome [4]: inactive
outcome [5]: inactive
outcome [6]: inactive
outcome [7]: inactive
outcome [8]: inactive
outcome [9]: inactive
outcome [10]: inactive

CCOc1nc(C(Cl)(Cl)Cl)ns1
outcome [1]: inactive
outcome [2]: inactive
outcome [4]: inactive
outcome [5]: inactive
outcome [6]: inactive
outcome [7]: inactive
outcome [8]: inactive
outcome [9]: inactive
outcome [10]: inactive

CCOP(=S)(OCC)Oc1nc(Cl)n(C(C)C)n1
outcome [1]: inactive
outcome [2]: inactive
outcome [4]: inactive
outcome [5]: inactive
outcome [6]: inactive
outcome [7]: inactive
outcome [8]: inactive
outcome [9]: inactive
outcome [10]: inactive
